Results published in the supplement of paper PMC10646978.
± gives the standard deviation.

How the values were obtained:
Details in all cases: modulator concentration 10 µM
[1] = tested on: RAW-Dual (murine macrophage reporter line); assay: NF-kB reporter (SEAP) activity fold change vs agonist alone; higher = enhanced NF-kB activity
Method in brief: (§1)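 RAW-Dual murine macrophage reporter cells were seeded at 50 000 per well in 384-well plates and pre-incubated 1 hour at 37 °C with compound pin-transferred to 10 μM final. After 1 hour, a PRR agonist was added and cells incubated overnight. Supernatant NF-κB (SEAP, QUANTI-Blue, 620 nm absorbance) and IRF (Lucia luciferase, QUANTI-Luc, luminescence) signals were divided by the mean agonist-only control on the same plate to give fold change. Two replicate plates were averaged, with errors by propagation.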

[2] = tested on: RAW-Dual (murine macrophage reporter line); assay: IRF reporter (Lucia luciferase) activity fold change vs agonist alone; higher = enhanced IRF activity
Method in brief: as §1

[3] = tested on: RAW-Dual (murine macrophage reporter line); assay: viability score (confluency relative to resting cells, overnight) (fraction); higher = more viable, active = viable (0.7 or more)
Method in brief: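 A compound met the cutoff when both of two confluency masks exceeded 70% of resting cells. Those masks were made with IncuCyte software from IncuCyte images of RAW-Dual macrophages treated overnight at 10 μM final. This is the basis of the viability score, which is confluency relative to resting cells.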

[4] = agonist: CpG ODN 1826 0.5 ug/mL

SMILES | NF-kB reporter [1, 4] | NF-kB reporter ([1]; agonist: LPS 0.1 ug/mL) | NF-kB reporter ([1]; agonist: MPLA […]) | IRF reporter ([2]; agonist: 3'3'-cGAMP 10 ug/mL) | IRF reporter ([2]; agonist: LPS 0.1 ug/mL) | IRF reporter ([2]; agonist: MPLA […]) | viability score [3]
O=c1oc2cc(O)ccc2s1 | 1.11 ± 0.088 | 1.02 ± 0.07 | 1.02 ± 0.026 | 0.911 ± 0.05 | 0.962 ± 0.067 | 0.827 ± 0.074 | 1 (active)
CN(C)CCC(c1ccc(Br)cc1)c1ccccn1.O=C(O)/C=C\C(=O)O (configuration not stated) | 1.07 ± 0.14 | 1.15 ± 0.27 | 0.939 ± 0.052 | 0.71 ± 0.024 | 1.17 ± 0.34 | 0.918 ± 0.086 | 1.01 (active)
COc1ccc(Cn2cc3c(-c4ccc(F)cc4)nnc-3c3cc(OC)c(OC)cc32)cc1 | 0.318 ± 0.026 | 1.17 ± 0.13 | 2.16 ± 0.1 | 1.79 ± 0.12 | 2.42 ± 0.18 | 3 ± 0.35 | 0.141 (inactive)
CC1CC(C)CN(S(=O)(=O)CCCOc2ccc3c(c2)OCO3)C1 (configuration not stated) | 1.05 ± 0.06 | 1.04 ± 0.064 | 1.01 ± 0.061 | 0.906 ± 0.03 | 1.24 ± 0.09 | 1.05 ± 0.14 | 0.956 (active)
NC(=O)CSc1nc(O)cc(=O)n1-c1ccccc1F | 0.987 ± 0.16 | 1.06 ± 0.088 | 1.09 ± 0.11 | 0.978 ± 0.048 | 1.39 ± 0.26 | 1.23 ± 0.13 | 1.01 (active)
O=C1CN(C(=O)c2cc3ccccc3o2)c2ccccc2N1 | 1.1 ± 0.35 | 1.01 ± 0.052 | 1.21 ± 0.1 | 0.992 ± 0.035 | 1.03 ± 0.14 | 1.1 ± 0.14 | 0.998 (active)
COc1cc(OC)c(NC(=O)C2CCCN(c3ccc(-c4ccc(C)c(C)c4)nn3)C2)cc1Cl (configuration not stated) | 1.04 ± 0.09 | 1.04 ± 0.081 | 0.93 ± 0.04 | 0.964 ± 0.052 | 1.09 ± 0.066 | 1 ± 0.15 | 1.01 (active)
Cc1nc2c(ccc3ccccc32)c(O)c1CN1CCCC1 | 0.283 ± 0.029 | 0.968 ± 0.076 | 0.95 ± 0.044 | 0.882 ± 0.073 | 1.06 ± 0.11 | 0.808 ± 0.17 | 1 (active)
Br.CCCCn1c(=N)n(CC(=O)OC)c2ccccc21 | 1.13 ± 0.1 | 0.957 ± 0.081 | 1.05 ± 0.059 | 0.955 ± 0.055 | 1 ± 0.055 | 1.15 ± 0.15 | 0.999 (active)
[O-][n+]1cccc(CO)c1 | 1.58 ± 0.067 | 1.96 ± 0.16 | 3.03 ± 0.16 | 1.14 ± 0.054 | 1 ± 0.19 | 1.4 ± 0.42 | 0.987 (active)
CCC[C@@H]1C[C@@H](C(=O)N[C@@H]([C@H]2O[C@H](SC)[C@H](OP(=O)(O)O)[C@@H](O)[C@H]2O)[C@H](C)Cl)N(C)C1 | 0.953 ± 0.08 | 0.954 ± 0.059 | 0.952 ± 0.043 | 0.972 ± 0.073 | 1.01 ± 0.09 | 1.15 ± 0.092 | 1 (active)
CCN(CC)C(=O)Nc1ccc(OCC(O)CNC(C)(C)C)c(C(C)=O)c1 (configuration not stated) [Prestw-1132] | 1.41 ± 0.08 | 1.01 ± 0.062 | 1.16 ± 0.079 | 0.979 ± 0.059 | 1.44 ± 0.15 | 1.29 ± 0.12 | 0.997 (active)
CC(C)(C)C1CCc2c(sc(NC(=O)c3ccc(Cl)cc3)c2C(N)=O)C1 (configuration not stated) | 1.02 ± 0.086 | 1.05 ± 0.093 | 0.91 ± 0.081 | 0.961 ± 0.043 | 1.55 ± 0.23 | 1.16 ± 0.089 | 1.01 (active)
COc1ccc(Cn2c(SC)nc3c(c2=O)C2(CCCCC2)Cc2ccccc2-3)cc1 | 1.43 ± 0.45 | 0.856 ± 0.076 | 1.15 ± 0.2 | 0.791 ± 0.099 | 0.995 ± 0.076 | 1.33 ± 0.25 | 0.989 (active)
O=C(NCCCOc1cccc2cccnc12)c1cccnc1 | 0.892 ± 0.081 | 0.909 ± 0.077 | 1.11 ± 0.13 | 1 ± 0.049 | 1.17 ± 0.2 | 1.25 ± 0.39 | 0.989 (active)
O=C(C=Cc1cc([N+](=O)[O-])ccc1O)c1ccc(Cl)cc1 | 0.614 ± 0.052 | 0.81 ± 0.046 | 1.26 ± 0.21 | 0.496 ± 0.023 | 1.28 ± 0.074 | 1.25 ± 0.11 | 0.983 (active)
COc1cc(C=Nc2ccc3oc(-c4ccc(C(C)(C)C)cc4)nc3c2)ccc1OC(=O)c1ccc(Cl)cc1Cl | 0.994 ± 0.056 | 0.981 ± 0.11 | 0.936 ± 0.11 | 0.931 ± 0.031 | 1.28 ± 0.15 | 1.14 ± 0.1 | 1.01 (active)
Cc1ccc(S(=O)(=O)Nc2ccccc2-c2nc3ccccc3o2)cc1 | 2.45 ± 0.19 | 1.24 ± 0.081 | 1.45 ± 0.051 | 0.323 ± 0.033 | 1.09 ± 0.048 | 1.21 ± 0.08 | 0.713 (active)
COc1ccc(C2NN(Cc3ccccc3)C3C(=O)N(C)C(=O)C23)cc1 (configuration not stated) | 0.902 ± 0.058 | 0.945 ± 0.088 | 1.13 ± 0.086 | 1.26 ± 0.068 | 1.33 ± 0.29 | 1.46 ± 0.5 | 0.955 (active)
CC12CC3CC(C1)CC(CC(=O)O)(C3)C2 | 1.02 ± 0.18 | 1.04 ± 0.12 | 0.994 ± 0.17 | 0.907 ± 0.029 | 1.09 ± 0.11 | 1.3 ± 0.3 | 0.526 (inactive)
Cc1ccc2c(c1)C(=O)CC(O)(C(F)F)O2 (configuration not stated) | 0.922 ± 0.073 | 1 ± 0.067 | 0.954 ± 0.062 | 0.764 ± 0.12 | 0.984 ± 0.089 | 0.959 ± 0.14 | 1 (active)
Cl.O=S(=O)(c1cccc2cnccc12)N1CCCNCC1 | 0.76 ± 0.1 | 1.01 ± 0.27 | 1.06 ± 0.06 | 0.825 ± 0.033 | 0.85 ± 0.15 | 0.558 ± 0.083 | 0.992 (active)
O=C(NCC1(O)CCc2ccccc2C1)Nc1ccccc1C(F)(F)F (configuration not stated) | 0.914 ± 0.18 | 1.02 ± 0.11 | 1.18 ± 0.074 | 0.973 ± 0.05 | 1.17 ± 0.2 | 1.31 ± 0.42 | 0.908 (active)
Cc1cc(C(O)CNC(=O)c2ccc(C(F)(F)F)nc2)c(C)o1 (configuration not stated) | 1.25 ± 0.083 | 1.05 ± 0.085 | 1.01 ± 0.029 | 0.965 ± 0.049 | 1.04 ± 0.053 | 1.16 ± 0.11 | 1 (active)
COc1cccc(-c2csc(C(C#N)=CNc3cc(Cl)ccc3OC)n2)c1 | 0.939 ± 0.096 | 1.06 ± 0.083 | 0.963 ± 0.093 | 0.964 ± 0.024 | 1.24 ± 0.21 | 1.01 ± 0.26 | 1.01 (active)
COc1ccc(CNCc2cccc3ccccc23)cc1OC | 0.482 ± 0.04 | 0.912 ± 0.094 | 0.966 ± 0.042 | 0.832 ± 0.15 | 1.06 ± 0.086 | 1.16 ± 0.21 | 0.997 (active)
